# From PubChem BioAssay (NCI)
# This is part of a sample that, as a whole, favours compounds with a hit. Of some 79,000 tested, about 15% had one in any assay. A number with no mark means an inactive call. Activity calls are given as the source filed them. No stated cut-off is given here; in the data, active means growth inhibition above about 70%; inactive means the rest.
# Columns and labels:
# [1] = NCI Yeast Anticancer Drug Screen. Data for the rad50 strain (AID 155);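 further: 0% = growth of vehicle-only cultures of the same strain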; details: S. cerevisiae rad50 strain growth inhibition, stronger effect = higher value
# Summary of the method: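 Genetically altered yeast (DNA repair pathway); compound treatment; growth inhibition vs vehicle ctrl.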
# [2] = NCI Yeast Anticancer Drug Screen. Data for the mec2-1 strain (AID 157); details: S. cerevisiae mec2-1 strain, stronger effect = higher value
# Summary of the method: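 Yeast mec2-1 mutant treated with compound. Readout: growth inhibition vs vehicle controls.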
# [3] = NCI Yeast Anticancer Drug Screen. Data for the sgs1 mgt1 strain (AID 161);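 further: 0% = growth of cultures given vehicle only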; details: S. cerevisiae sgs1 mgt1 strain, stronger effect = higher value
# Summary of the method: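 Genetically altered yeast, compound exposure, growth inhibition relative to vehicle.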
# [4] = NCI Yeast Anticancer Drug Screen. Data for the cln2 rad14 strain (AID 165);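 further: 0% = growth equal to vehicle treated cultures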; details: S. cerevisiae cln2 rad14 strain, stronger effect = higher value
# Summary of the method: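 cln2 rad14 yeast strain; compound exposure; growth inhibition read vs vehicle controls.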
# [5] = NCI Yeast Anticancer Drug Screen. Data for the bub3 strain (AID 167); details: S. cerevisiae bub3 mutant strain, stronger effect = higher value
# Summary of the method: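 Yeast carrying a defined mutation is treated with each compound, and growth is compared with that of vehicle-exposed cells to give inhibition.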
# [6] = NCI Yeast Anticancer Drug Screen. Data for the mlh1 rad18 strain (AID 175); details: S. cerevisiae mlh1 rad18 strain growth inhibition, stronger effect = higher value
# Summary of the method: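 Yeast w/ defined DNA-repair lesions; compound exposure; growth vs vehicle controls → % inhibition.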
# [7] = at 5.0 µM (retest, dose inferred, filed as 0.5)
# [8] = at 50.0 µM (retest, dose inferred, filed as 5.0)
SMILES,"growth inhibition [1, 7]","growth inhibition [1, 8]",growth inhibition ([1]; at 50.0 µM),"growth inhibition [2, 7]","growth inhibition [2, 8]",growth inhibition ([2]; at 50.0 µM),"growth inhibition [3, 7]","growth inhibition [3, 8]",growth inhibition ([3]; at 50.0 µM),"growth inhibition [4, 7] [%]","growth inhibition [4, 8]",growth inhibition ([4]; at 50.0 µM),"growth inhibition [5, 7]","growth inhibition [5, 8]",growth inhibition ([5]; at 50.0 µM),"growth inhibition [6, 7]","growth inhibition [6, 8]",growth inhibition ([6]; at 50.0 µM)
C=Cc1ccc(B2NCCO2)cc1,-2%,99% (active),99.7% (active),7%,97% (active),99.5% (active),-8%,99% (active),99.6% (active),0,74% (active),92.5% (active),8%,59%,99.5% (active),10%,99% (active),99.2% (active)
COc1ccc(C2COc3cc(O)c(O)cc3C2)cc1 (stereo not given),95% (active),99% (active),99.6% (active),95% (active),99% (active),99.6% (active),93% (active),99% (active),99.8% (active),46,99% (active),99.6% (active),98% (active),99% (active),99.6% (active),99% (active),99% (active),98.2% (active)
NC1CCCCC1N.O=S(=O)([O-])CCCN1CCN(CCO)CC1.O=S(=O)([O-])CCCN1CCN(CCO)CC1.[Pt+4],8%,98% (active),-8.45%,8%,99% (active),-9.95%,12%,98% (active),23.1%,44,66%,-15.8%,-24%,97% (active),-2.7%,16%,98% (active),24.4%
COC1(CO)C(=O)N(C)CC(=O)N1C (stereo not given),1%,99% (active),99.3% (active),10%,99% (active),99.7% (active),5%,99% (active),99.3% (active),-7,20%,99.7% (active),0%,99% (active),99.5% (active),1%,99% (active),99.3% (active)
COc1cc(C(c2cc3c(cc2O)OCO3)N2CCCCC2)cc(OC)c1OC (stereo not given),-4%,13%,25%,0%,20%,34.6%,-5%,-33%,21.8%,-6,-3%,67.5%,-1%,4%,31.6%,-6%,6%,62.6%
CCOC(=O)/C=C(\C)Sc1cc(O)c2ccccc2c1O,-3%,22%,68.9%,-1%,28%,79.5% (active),1%,37%,72.5% (active),1,3%,8%,-5%,15%,73% (active),-2%,53%,76.1% (active)
O=C(Cc1ccccc1)c1ccc(O)c(F)c1,4%,79% (active),87.3% (active),6%,85% (active),77.5% (active),6%,72% (active),80.2% (active),4,68%,72.4% (active),7%,88% (active),82.5% (active),7%,84% (active),83.7% (active)
COc1cccc(N2C(=O)C3CC(CC(C)(C)C)c4c([nH]c5ccccc45)C3C2=O)c1 (stereo not given),10%,33%,33.6%,10%,22%,27.6%,13%,20%,35.9%,-4,33%,19.7%,13%,11%,63.4%,8%,30%,23.3%
CCOC(=O)/C(=C\c1ccc(-c2ccccc2)cc1)C(C)=O,0%,93% (active),67.1%,-27%,95% (active),73.5% (active),21%,92% (active),81.2% (active),1,85% (active),45.5%,16%,96% (active),66.9%,-27%,94% (active),76.6% (active)
CCOC(=O)N1CCN(CCCOc2ccc(Cl)cc2Cc2ccccc2)CC1,29%,100% (active),99.7% (active),26%,100% (active),99.7% (active),59%,100% (active),99.8% (active),30,99% (active),99.5% (active),89% (active),100% (active),99.5% (active),24%,100% (active),99.7% (active)
